# Data from PubChem BioAssay (Tox21).
# Where “and” joins values, the source holds several entries; their conditions need not be identical. Equal entries are not always repeated. Records with an inconclusive call do not appear. A call without a number means that no potency is given here. A structure can be active in one record and inactive in another. Calls of active or inactive are those of the source. The call rests on the fitted dose curve; in most records, active means well fitted cell-killing curve with a large enough effect in the repeat runs; inconclusive means weak or mixed curves, or effect the other way; inactive means no such curve, though single readings can be large or run the other way.
# Assay: qHTS assay to identify small molecule antagonists of the vitamin D receptor (VDR) signaling pathway - cell viability counter screen (AID 743225); further: nearly all actives have a fitted effect of over 50% in size
# Details: VDR-bla HEK293T viability, CellTiter-Glo luminescence, 16 h; series mostly up to 61 µM
# Excerpt: U.S. Tox21 Program National Center for Advancing Translational Sciences [NCATS] NIH Chemical Genomics Center [NCGC] U.S. Environmental Protection Agency [EPA] National Institutes of Environmental Health Sciences [NIEHS] National Toxicology Program [NTP] U.S. Food and Drug Administration [FDA] Tox21 Assay Overview: The vitamin D receptor (VDR), a member of nuclear hormone receptor superfamily, plays a critical role in calcium homeostasis and bone metabolism. It is also involved in cell differentiation and growth, and thrombogenicity. To identify the compounds that inhibit VDR signaling, the VDR-UAS-bla HEK 293T cell line (Invitrogen, Carlsbad, CA, USA) containing a beta-lactamase reporter gene under the control of an upstream activator sequence (UAS) was used to screen the Tox21 10K compound library. The cytotoxicity of the Tox21 compound library against the VDR-bla cell line was tested in parallel by measuring the cell viability using CellTiter-Glo assay (Promega, Madison, WI) in the same wells.
# Tox21 Assay Protocol Summary: VDR-bla cells were dispensed at 2,000 cells/5 uL of assay medium per well into black wall/clear-bottom 1536-well plates using a Multidrop Combi (Thermo Fisher Scientific, Waltham, MA) dispenser. After the assay plates were incubated at a 37C and 5% CO2 for 4 h, 23 nL of compounds dissolved in DMSO, positive controls or DMSO only was transferred to the assay plate by a Pintool station (Kalypsys, San Diego, CA), followed by addition of 1 uL of 1-alpha, 25-Dihydroxy Vitamin D3 (3 nM, final concentration in the wells) using a Bioraptr Flying Reagent Dispenser (FRD) workstation (Beckman Coulter, Indianapolis, IN). The plates were incubated at 37C and 5% CO2 for 16 h, and then 1 uL of LiveBLAzerTM B/G FRET substrate was added using a Bioraptr FRD. The plates were incubated at room temperature for 2 h and fluorescence intensity was measured by an Envision plate reader (PerkinElmer, Shelton, CT). For cell viability readout that measures cytotoxicity, 3 ul/well of CellTiter-Glo reagent was added into the assay plates using a Bioraptr FRD. After 30 min incubation at room temperature, the luminescence intensity in the plates was measured using a ViewLux plate reader (PerkinElmer).
# Potency means the concentration at half of the fitted maximal effect.
row,Structure (SMILES),Potency
1,COC(=O)Nc1nc2ccccc2[nH]1,inactive
2,CC(C)(C#N)N=NC(C)(C)C#N,inactive
3,OCCOCCO,inactive
4,Cc1ccc(N=CN(C)C=Nc2ccc(C)cc2C)c(C)c1,inactive
5,O=[N+]([O-])c1ccc(Nc2ccccc2)cc1,inactive and 49 µM (active)
6,Cl,inactive
7,COc1ccc(O)c(C(C)(C)C)c1,inactive
8,COc1ccc(C=O)cc1OC,inactive
9,CSc1nc(NC(C)C)nc(NC(C)C)n1,inactive
10,COP(=S)(OC)Oc1ccc(Sc2ccc(OP(=S)(OC)OC)cc2)cc1,inactive
11,CC(C)=CC1C(C(=O)OCN2C(=O)C3=C(CCCC3)C2=O)C1(C)C (stereo not given),inactive
12,C[N+](C)(C)C,inactive
13,S=c1[nH]c2ccccc2[nH]1,inactive
14,CCC(=O)Nc1ccc(Cl)c(Cl)c1,inactive
15,Cc1cccc(N=Nc2ccc(N(C)C)cc2)c1,inactive
16,Oc1ccc(Cl)cc1Cl,inactive
17,CCOP(=S)(OCC)SCn1c(=O)oc2cc(Cl)ccc21,inactive
18,C[N+](C)(C)CC(=O)[O-],inactive
19,CCCCCCCCCc1ccc(O)cc1,inactive
20,Clc1ccccc1-c1nnc(-c2ccccc2Cl)nn1,inactive

row,Structure (SMILES),Potency
1,CCC[CH2][Sn]([Cl])([CH2]CCC)[CH2]CCC,618 nM (active) and 3.47 µM (active)
2,C[N+](C)(C)CC(=O)O,inactive
3,O=C1CCCO1,inactive
4,CCOP(=S)(OCC)SCSC(C)(C)C,inactive
5,CC(C)(c1ccc(OCC2CO2)cc1)c1ccc(OCC2CO2)cc1 (stereo not given),inactive
6,NN=C(N)N,inactive
7,CCC1(c2ccc(N)cc2)CCC(=O)NC1=O (stereo not given),inactive
8,CNC(=O)Oc1cccc2c1OC(C)(C)C2,inactive
9,N#Cc1cccnc1,inactive
10,Nc1ncn[nH]1,inactive
11,CNC(=O)CSP(=S)(OC)OC,inactive
12,CCCCOCCOC(C)=O,inactive
13,ClC(Cl)(Cl)c1ccccc1,inactive
14,CCC/C=N/O,inactive
15,CS(=O)(=O)NC(=O)c1cc(Oc2ccc(C(F)(F)F)cc2Cl)ccc1[N+](=O)[O-],inactive
16,C=CC(Cl)CCl (stereo not given),inactive
17,O=NN(c1ccccc1)c1ccccc1,inactive
18,CC(C)CON=O,inactive
19,Cc1ccc([N+](=O)[O-])cc1,inactive
20,CCCCOC(=O)COC(=O)c1ccccc1C(=O)OCCCC,inactive
